Shown are actives, neighbours in structure and some others; about 3.6% of the full set was active somewhere.
LDHA block: qHTS assay for inhibitors of human lactate dehydrogenase | purified LDHA, NADH/diaphorase-resazurin fluorescence; active compounds read low | L-lactate dehydrogenase A chain (Homo sapiens), P00338 | AID 1347041, 2019 | activity change, % (values are at about 110 or 230 µM) | hit rate 0.15% among 480,000; in the data active = activity change below about -30%
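Remaining NADH was detected by diaphorase (0.133 mg/mL) converting 37 µM resazurin to fluorescent resorufin, read at 0 and 20 minutes. The preceding 5-minute room-temperature reaction used 2 nM LDHA, 0.2 mM sodium pyruvate and 0.06 mM NADH at pH 7.4.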
D1 PAM: Potentiators of Human D1 Dopamine Receptor: qHTS. D(1A) dopamine receptor (Homo sapiens), P21728. AID 504651, 2011. hit rate 0.036% among 360,000. HEK293 TREx D1 cells, calcium flux, dopamine EC20 potentiation. potentiation, % at 10 µM; in the data active = potentiation above about 30%
Target sequence (P21728 whole entry, looked up): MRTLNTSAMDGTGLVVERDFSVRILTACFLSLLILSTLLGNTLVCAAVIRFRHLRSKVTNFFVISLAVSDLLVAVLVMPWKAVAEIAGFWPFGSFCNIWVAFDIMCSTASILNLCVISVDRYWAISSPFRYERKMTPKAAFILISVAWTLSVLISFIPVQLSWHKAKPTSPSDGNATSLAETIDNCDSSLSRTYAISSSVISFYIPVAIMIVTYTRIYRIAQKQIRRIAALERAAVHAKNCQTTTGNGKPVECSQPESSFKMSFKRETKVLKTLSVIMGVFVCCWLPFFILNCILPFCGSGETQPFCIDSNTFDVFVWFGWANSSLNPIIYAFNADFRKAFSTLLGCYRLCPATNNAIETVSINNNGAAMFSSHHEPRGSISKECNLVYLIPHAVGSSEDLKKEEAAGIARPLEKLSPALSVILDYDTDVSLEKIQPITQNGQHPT
D1 antag: Antagonist of Human D 1 Dopamine Receptor: qHTS; D(1A) dopamine receptor (Homo sapiens), P21728; HEK293 TREx D1 cells, calcium flux, dopamine EC80; active compounds read low; activity change, negative = inhibition, % at 10 µM; hit rate 3.2% among 360,000; AID 504652, 2011; in the data active = activity change below about -30%
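HEK293 T-REx cells expressing inducible, force-coupled D1 receptor; no-wash Ca dye, 30–90 min RT. Cmpd → 180 s read at 1 Hz → EC80 DA → 180 s read.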
TRHR agonist: qHTS for Small Molecule Agonists and Allosteric Enhancers of Human TRH Receptor: Primary Screen for Agonists. Thyrotropin-releasing hormone receptor (Homo sapiens), P34981. TRHR cells, calcium flux fluo-8, FDSS agonist mode. activation, % at 2 µM. hit rate 0.18% among 360,000
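Steps: seed TRHR cells overnight; add fluo-8 no-wash Ca dye, RT 30 min–1.5 h; record 10 s baseline; pin-transfer compounds; monitor fluorescence 1 cycle/s for the agonist window. Calcium increases flag candidate agonists.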
TRHR PAM: qHTS for Small Molecule Agonists and Allosteric Enhancers of Human TRH Receptor: Primary Screen for Enhancers. AID 493056, 2011. enhancement, % at 2 µM. Thyrotropin-releasing hormone receptor (Homo sapiens), P34981. hit rate 0.66% among 360,000. TRHR cells, fluo-8 calcium fluorescence, EC20 TRH enhancement; in the data active = enhancement above about 30%
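Enhancer read-out: after compound pinning and an initial kinetic agonist-mode read, an EC20 of TRH (10 nM final) was injected and fluo-8 calcium signal (Ex 480/Em 530) followed at 1 s/cycle for 100 cycles in TRHR-expressing cells.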
D1 agonist: Allosteric Agonists of the Human D1 Dopamine Receptor: qHTS; activation, % at 2 µM; D(1A) dopamine receptor (Homo sapiens), P21728; HEK293 T-REx D1 cells, calcium flux, agonist mode; hit rate 1% among 360,000
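Agonism was scored from calcium flux recorded over 180 s (1 read/s) after pintool compound addition, following a 10-cycle baseline. Cells were inducible force-coupled HEK293 TREx D1, plated overnight at 30 C and loaded with no-wash calcium dye.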
Each line names hits and unclear results; the compound was inactive in the other large screens. Cut-off read from the data, not from the text of the source, unless noted: active = activation above about 30%; inactive = the rest.

CCc1cc(C(=O)Nc2ccccc2N2CCOCC2)sc1C	none
CCN(CC(=O)Nc1ccc(NC(C)=O)cc1)C(=O)CCCOc1ccc(C(C)(C)C)cc1	D1 agonist 32
c1cncc(CNc2ncnc3ccc(-c4ccco4)cc23)c1	D1 antag -77 (no result: LDHA block)
C=CCn1c(SCC(=O)c2c(N)n(CCC)c(=O)n(C)c2=O)nnc1-c1ccncc1	D1 antag -32
COc1ccc(CNC(=O)/C(C)=C/c2ccccc2)cc1	none (no result: D1 PAM, D1 antag, TRHR agonist, TRHR PAM, D1 agonist)
CN1CCN(S(=O)(=O)c2ccc(NC(=O)COc3ccccc3Cl)cc2)CC1	D1 antag -53
CCCC(=O)Nc1nc(-c2ccc3c(c2)CCO3)cs1	none (no result: D1 PAM, D1 antag, TRHR agonist, TRHR PAM, D1 agonist)
CCNS(=O)(=O)c1ccc(C(=O)N2CCCC2c2ccc3c(c2)OCCO3)cc1 (stereo not given)	none (no result: D1 PAM, D1 antag, TRHR agonist, TRHR PAM, D1 agonist)
O=C(CCS(=O)(=O)c1cc2c(cc1Cl)NC(=O)CO2)NCc1ccc(F)cc1	D1 antag -35
N#Cc1cc(S(=O)(=O)c2ccc(Cl)cc2)c(N)[nH]c1=O	D1 antag -45
COc1cc(/C=C2\SC(=O)NC2=O)ccc1Oc1cnccn1	D1 antag -41
C/C=C/C=C/C(=O)NC(C)c1ccc(F)c(F)c1 (stereo not given)	none (no result: D1 PAM, D1 antag, TRHR agonist, TRHR PAM, D1 agonist)
Cc1ccc(S(=O)(=O)N2CCN(C(=O)COC(=O)CCOc3cc(C)ccc3C)CC2)cc1	none
CCOC(=O)Cn1c(=N)n(CCOc2cccc(C)c2)c2ccccc21	none
O=C(O)c1ccc2c(c1)C(=O)N(CCc1ccccc1)C2=O	none
CC(C)=CC(=O)OC(C)C(=O)Nc1ccc(N2CCOCC2)cc1 (stereo not given)	none (no result: D1 PAM, D1 antag, TRHR agonist, TRHR PAM, D1 agonist)
CCOC(=O)c1c(CSCc2ccccc2)oc2ccc(O)c(CN(C)C)c12	D1 agonist 36.3
O=C(CSc1nc2ccc(NC(=O)CSc3nnnn3-c3ccccc3)cc2s1)Nc1ccccc1	none
COc1ccc(CCNC(=O)c2c(N)no[n+]2[O-])cc1OC	D1 antag -31.3
CN(C)C1(CNC(=O)COc2ccc3ccc(=O)oc3c2)CCCCC1	none (no result: D1 PAM, D1 antag, TRHR agonist, TRHR PAM, D1 agonist)
c1ccc(Nc2nc(N3CCOCC3)nc(N3CCOCC3)n2)cc1	TRHR PAM 39
O=C(CSc1nncn1CCc1cccs1)Nc1ccccc1Cl	none (no result: D1 PAM, D1 antag, TRHR agonist, TRHR PAM, D1 agonist)
CCN(CC(=O)Nc1ccc(NC(C)=O)cc1)CC(=O)Nc1ccc(Cl)c(Cl)c1	LDHA block -45
COc1ccc(NC(=O)c2cnn(-c3ccc(F)cc3F)c2C2CCN(C(=O)OC(C)(C)C)CC2)cc1Cl	none
C[C@H]1O[C@@H](O[C@H]2CC[C@@]3(C)C(CC[C@]4(C)C3C=C[C@]35OC[C@@]6(CCC(C)(C)C[C@H]63)[C@@H](O)C[C@]54C)[C@]2(C)CO)[C@H](O)[C@@H](O[C@@H]2O[C@H](CO)[C@@H](O)[C@H](O)[C@H]2O)[C@H]1O (stereo not given in full)	none (no result: D1 PAM, D1 antag, TRHR agonist, TRHR PAM, D1 agonist)
CCOC(=O)c1[nH]c(C)c(C(=O)OCC(=O)OC)c1C	none (no result: D1 PAM, D1 antag, TRHR agonist, TRHR PAM, D1 agonist)
NNc1nccc(Nc2ccccc2C(=O)O)n1	none
CNCCC(Oc1ccc(C(F)(F)F)cc1)c1ccccc1 (stereo not given)	D1 agonist 62 (no result: D1 PAM, D1 antag)
c1ccc(CCOCC2CCNCC2)cc1	none (no result: D1 PAM, D1 antag, TRHR agonist, TRHR PAM, D1 agonist)
CC(C)CC(=O)NC(NC(=S)Nc1sc2c(c1C#N)CCCC2)C(Cl)(Cl)Cl (stereo not given)	D1 antag -31.7
Cc1oc(-c2ccccc2)nc1C(=O)NCc1ccc(F)cc1	none (no result: D1 PAM, D1 antag, TRHR agonist, TRHR PAM, D1 agonist)
O=C(NCCc1cccnc1)c1cc(-c2ccncc2)nc2ccccc12	none (no result: D1 PAM, D1 antag, TRHR agonist, TRHR PAM, D1 agonist)
Cc1c(C(=O)N2CCCC2)oc2c1-c1nn(CC(=O)NCCCN3CCCCC3)cc1CC2	D1 antag -31
NC(=S)c1ccc(C(=O)NCc2ccccc2F)cc1	none (no result: D1 PAM, D1 antag, TRHR agonist, TRHR PAM, D1 agonist)
CC(C)(C)c1ccc(-n2nc(C#N)c(Cl)cc2=O)cc1	D1 antag -41
